Source: PubChem BioAssay (Tox21)
Inconclusive results are not listed. The source made the active and inactive calls. Calls follow the shape of the dose curve; as a rule, active = well fitted inhibition curve with a large enough effect in the repeat runs; inconclusive = weak or mixed curves; inactive = flat fitted curve, though single readings scatter.

Test: qHTS assay to identify small molecule HDAC inhibitors (AID 1259364); also: nearly all actives have a fitted effect of over 45% in size; as to activity change, negative = inhibition: top concentration of the series differs between compounds
Details: HCT-116 HDAC-Glo I/II luminescence, 2 h; series mostly up to 92.4 µM; activity change, negative = inhibition: at the top concentration
Excerpt: U.S. Tox21 Program National Center for Advancing Translational Sciences [NCATS] NIH Chemical Genomics Center [NCGC] U.S. Environmental Protection Agency [EPA] National Institutes of Environmental Health Sciences [NIEHS] National Toxicology Program [NTP] U.S. Food and Drug Administration [FDA] Tox21 Assay Overview: Histone deacetylases (HDACs) are a group of epigenetic enzymes that regulate gene expression by histone deacetylation. HDACs are capable of introducing epigenetic modifications and such aberrations contribute to the onset and progression of several human diseases, thus making HDACs a popular therapeutic target. For identifying endogenous class I/II HDAC inhibitors a homogenous, luminogenic HDAC I/II cell based assay was used to measure the relative activity of class I and II HDACs from cells. Wild type HCT-116 cells were used to screen Tox21 libraries for identifying class I/II HDAC inhibitors.
Tox21 Assay Protocol Summary: HCT-116 cells were dispensed at 1,500 per well in 5uL of culture medium into white solid bottom 1536-well plates (Greiner Bio-One, Monroe, NC) using a Multidrop Combi (Thermo Scientific, Waltham, MA) dispenser. The assay plates were incubated at 37 C and 5% CO2 for an overnight, and then 23nL of compounds dissolved in DMSO and positive control were transferred using a Pintool station (Wako, San Diego, CA). The assay plates were incubated at 37C and 5% CO2 for 2hr. After compound treatment, 4uL of HDAC-Glo reagent (Promega Corporation, Madison, WI) was added to each well of the assay plates using Flying Reagent Dispenser (FRD, Aurora Discovery, San Diego, CA) and incubated the assay plates at room temperature for 30min. The luminescence signal was quantified using a ViewLux plate reader (Perkin Elmer, Shelton, CT).
% is scaled to controls: 0 for no effect and ±100 for the full control effect; potency is read from the fitted curve at half-maximal effect.

SMILES | Potency | activity change, negative = inhibition
c1ccc(-c2nc3ccccc3[nH]2)cc1 | 2430 nM (active) | 
N#Cc1ccc(C/C(=N/NC(=O)Nc2ccc(OC(F)(F)F)cc2)c2cccc(C(F)(F)F)c2)cc1 |  | -0.289% (inactive)
CCOC(=O)[C@H](C)O |  | 1.37% (inactive)
C=CC(=O)OCC(Br)CBr (stereo not given) |  | -7.55% (inactive)
c1ccc(-c2ccc(C(c3ccccc3)n3ccnc3)cc2)cc1 (stereo not given) |  | -11.4% [at 42.5 µM] (inactive)
CC(C)(C)c1cc(CCC(=O)OCCSCCOC(=O)CCc2cc(C(C)(C)C)c(O)c(C(C)(C)C)c2)cc(C(C)(C)C)c1O |  | 1.94% [at 42.5 µM] (inactive)
Clc1nc(C(Cl)(Cl)Cl)c(Cl)c(Cl)c1Cl |  | -0.987% (inactive)
COc1cc2ncnc(Nc3cccc(Cl)c3)c2cc1OC |  | -7.18% [at 19 µM] (inactive)
CC(C)=CCC[C@H](C)CC=O |  | -0.117% (inactive)
COc1cc(C(C)C)ccc1C |  | 3.05% [at 19 µM] (inactive)
CS(=O)(=O)c1ccc([C@@H](CC2CCCC2)C(=O)Nc2cnccn2)cc1Cl |  | -12.9% (inactive)
CCC(O)CO (stereo not given) |  | 4.83% (inactive)
CC(c1cc(C(C)(C)C)cc(C(C)(C)C)c1O)c1cc(C(C)(C)C)cc(C(C)(C)C)c1O |  | 0.158% (inactive)
O=C(c1ccccc1)c1ccc(Cl)cc1 |  | -9.93% (inactive)
CC(=O)CC(N)=O |  | 0.326% (inactive)
O=[N+]([O-])c1ccc(O)c2ncccc12 |  | -17.2% [at 42.5 µM] (inactive)
O=c1cc[nH]cc1 |  | 1.3% (inactive)
CC1CCC(C(C)(C)O)CC1 (stereo not given) |  | 5.21% (inactive)
Cc1ccc(N=Nc2c(O)ccc3ccccc23)c(C)c1 |  | -22.3% [at 42.5 µM] (inactive)
O=C(Nc1ccccc1)c1cc(Cl)ccc1O | 686 nM (active) | 

SMILES | Potency | activity change, negative = inhibition
O[Si](c1ccccc1)(c1ccccc1)c1ccccc1 |  | -4.88% (inactive)
O=C1OC2(c3ccccc31)c1ccc(O)c(Br)c1Oc1c2ccc(O)c1Br |  | 3.22% (inactive)
CCCCCCCCOC(=O)c1cc(O)c(O)c(O)c1 |  | -9.86% (inactive)
CC1=C(/C=C/C(C)=C/C=C/C(C)=C\C(=O)O)C(C)(C)CCC1 |  | -4.89% (inactive)
Cc1ccc(S(=O)(=O)C(I)I)cc1 |  | 1.13% (inactive)
O=C1OC(O)C(C(Cl)Cl)=C1Cl (stereo not given) |  | 0.94% (inactive)
CCCCCCCC/C=C\CCCCCCCC(=O)N(CCO)CCO |  | -1.55% (inactive)
CC(C)=NNC(N)=S |  | -0.063% (inactive)
CC(CC(C)(C)C)CC(C)(C)CC(C)(C)C (stereo not given) |  | -0.122% [at 42.5 µM] (inactive)
CCCCCCCCCCCCS(=O)(=O)Cl |  | -0.19% [at 19 µM] (inactive)
C=Cc1ccc(O)c(OC)c1 |  | -8.21% (inactive)
CCC(C)(C)c1ccc(CC(C)CN2C[C@@H](C)O[C@@H](C)C2)cc1 (stereo not given in full) |  | -1.04% [at 42.5 µM] (inactive)
CCN(CC)c1ccc(N=Nc2ccccc2)cc1 | 27300 nM (active) | 
CCn1c2ccccc2c2ccccc21 |  | 1.51% (inactive)
CN1CCN(c2ccccc2/C=C2\SCCN(c3ccc(Cl)c(Cl)c3)C2=O)CC1 |  | -2.33% (inactive)
CC(O)(c1ccc(Cl)cc1)c1ccc(Cl)cc1 |  | 2.25% (inactive)
COc1c(Br)cc(Br)c(C)c1Br |  | 12.6% (inactive)
CC(C)(C)C1=CC(=O)C(C(C)(C)C)=CC1=O |  | -0.869% [at 42.5 µM] (inactive)
C=COCCCC |  | 2.54% (inactive)
c1ccc2c(c1)-c1ccc3ccc4cccc5cc-2c1c3c45 |  | -0.563% [at 42.5 µM] (inactive)
